# High-throughput results (PubChem BioAssay)
# An excerpt weighted towards active compounds, which were near 3% of everything screened.
# EWS-Fli inh = inhibitors of EWS/Fli oncoprotein transcriptional activity | A673 NR0B1-luciferase reporter, viability-normalised | inhibition, % at 12.6 µM | hit rate 0.67% among 350,000;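 active = mean inhibition of at least 50% after viability correction, with every replicate also passing that limit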;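 note: firefly luciferase signal divided by Alamar Blue viability fluorescence both relative to DMSO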
# ABHD5-PLIN5 inh = blocks binding of human ABHD5 to perilipin-5; inhibition, % at 4 µM; AID 602281; Split G. princeps luciferase complementation, luminescence, 4 h; hit rate 0.78% among 360,000; Q00G26+Q8WTS1;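 active = inhibition above the mean inhibition across every tested compound plus 3 SD, cut at about 22% in these data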;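 note: 0% = DMSO only wells and the 100% control is not disclosed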
# Target sequence (Q00G26 whole entry, looked up): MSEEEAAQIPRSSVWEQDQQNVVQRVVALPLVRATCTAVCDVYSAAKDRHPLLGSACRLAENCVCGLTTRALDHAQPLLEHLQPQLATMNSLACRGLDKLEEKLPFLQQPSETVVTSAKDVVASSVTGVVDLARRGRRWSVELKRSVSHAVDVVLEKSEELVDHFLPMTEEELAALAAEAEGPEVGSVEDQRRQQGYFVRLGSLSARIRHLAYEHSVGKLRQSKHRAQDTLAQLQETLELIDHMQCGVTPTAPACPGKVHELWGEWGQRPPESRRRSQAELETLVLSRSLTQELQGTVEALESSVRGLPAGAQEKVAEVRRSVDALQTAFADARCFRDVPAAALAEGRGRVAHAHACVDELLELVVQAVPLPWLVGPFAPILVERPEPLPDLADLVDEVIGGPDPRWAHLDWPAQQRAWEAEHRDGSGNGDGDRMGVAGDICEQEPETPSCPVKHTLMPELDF
# Target sequence (Q8WTS1 whole entry, looked up): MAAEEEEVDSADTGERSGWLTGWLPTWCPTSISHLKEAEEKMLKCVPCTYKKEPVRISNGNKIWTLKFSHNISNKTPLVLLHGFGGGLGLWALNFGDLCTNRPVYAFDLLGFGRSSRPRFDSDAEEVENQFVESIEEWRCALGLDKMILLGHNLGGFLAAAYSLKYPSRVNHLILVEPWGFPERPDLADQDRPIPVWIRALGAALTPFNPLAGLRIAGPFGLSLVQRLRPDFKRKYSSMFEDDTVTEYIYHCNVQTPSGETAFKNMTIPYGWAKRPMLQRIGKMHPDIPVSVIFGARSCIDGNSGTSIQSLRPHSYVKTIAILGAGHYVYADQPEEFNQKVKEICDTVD
# MITF TRPM1 inh = reduces MITF-dependent TRPM1 promoter luciferase signal; SK-MEL-5 TRPM1 promoter luciferase, 24 h; inhibition, % at 12.5 µM; hit rate 0.83% among 330,000; AID 488899;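 active = mean inhibition across replicates of 60% or more, whatever share of single replicates reaches that level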
# PAX8 inh HTS = inhibitors of PAX8 transcriptional activity in RMG-I cells | RMG-I TPO-luciferase reporter, SteadyGlo, 24 h | inhibition, % at 12.6 µM | hit rate 1.2% among 360,000 | AID 652154;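 active = mean replicate inhibition at least 60% with every replicate also reaching 60%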;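 note: luciferase light reporting Pax8 driven TPO promoter activity; plate controls were median of neutral control wells for no effect and mitoxantrone controls for full effect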
# Peg3 promoter = inhibitors of Peg3 promoter; HeLa PEG-Prom luciferase reporter, luminescence, overnight; inhibition, % at 20 µM; hit rate 1.7% among 360,000;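 active = inhibition of at least 50% at 20 µM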
# Shn3 inh set2 = Schnurri-3 reporter inhibition in Clone20 osteoblasts | inhibition, % at 12.5 µM | AID 588674 | Clone20 osteoblast Shn3 3'UTR firefly luciferase, 24 h | hit rate 0.52% among 360,000;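 active = mean inhibition of at least 75% with every replicate also reaching 75%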;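 note: 0% = median of neutral control wells and 100% = pilot-screen positive control compound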
# * hit, by the source's call; / = no result shown; ! = a repeat was not active.
SMILES,EWS-Fli inh,ABHD5-PLIN5 inh,MITF TRPM1 inh,PAX8 inh HTS,Peg3 promoter,Shn3 inh set2
O=C(NCC1CC1)[C@@H]1[C@@H](CO)[C@@H]2Cn3c(ccc(-c4cccnc4)c3=O)[C@@H]2N1C(=O)NC1CCCC1,-2,/,/,0,/,/
COCCNC(=O)C[C@H]1C[C@@H]2c3cc(NC(=O)NC4CCCCC4)ccc3O[C@@H]2[C@H](CO)O1,-1,/,/,-7,/,/
CCCS(=O)(=O)c1c(S(=O)(=O)CCC)c2c(C)cccn2c1C(=O)N/N=C/c1cc(O)cc(O)c1,18,-5,58,49,53*,62
O=C(Nc1cccc(F)c1)N1CCCCN2[C@@H](CO)[C@H](c3ccc(C#Cc4ccccc4)cc3)[C@@H]2C1,16,/,/,94*,/,/
CCCCOc1ccc2ccccc2c1C=O,/,4,-59,-65,-154,-31
Cn1nc(C(F)(F)F)c(/C=N/OC(=O)c2ccccc2)c1SCc1ccccc1Cl,/,-10,22,/,53*,72
CN1c2ccc(C#Cc3cccnc3)cc2[C@H]2[C@H](CCN2C(=O)c2cccnc2)[C@@H]1CO,2,/,/,-14,/,/
C[C@H](CO)N1C[C@H](C)[C@@H](CN(C)Cc2ccc(C(F)(F)F)cc2)Oc2ccc(NS(=O)(=O)c3ccccc3)cc2CC1=O,/,/,/,76*,/,/
Cc1ccc(NC(=O)C2CCN(S(=O)(=O)c3c(C)noc3/C=C/c3ccco3)CC2)nc1,/,1,72*,30,16,49
C[C@@H]1CN([C@@H](C)CO)C(=O)c2cc(-c3ccccc3)cnc2O[C@H]1CN(C)C(=O)C1CCCCC1,7,/,/,/,/,/
O=c1c2cc(NC(=S)NCCN3CCCCCC3)ccc2nc2n1CCCCC2,-5,2,3,-6,12,-5
CC(C)C[C@H](NC(=O)c1nc[nH]c1C(=O)NC(c1ccccc1)c1ccccc1)C(=O)OC(C)(C)C,23,-23,9,67*,84*,28
CN(C)CC/C=C1\c2ccccc2Sc2cc(F)c(Cl)cc21,15,9,-79,-3,62*,42
CC(C)NC(=O)N(C)C[C@@H]1OCCCC[C@H](C)Oc2ccc(NC(=O)NC3CCCCC3)cc2C(=O)N([C@@H](C)CO)C[C@H]1C,0,/,/,13,/,/
Oc1c(CN2CCN(c3ccccn3)CC2)cc(Cl)c2cccnc12,/,2,84*,/,50*,81
CCCCNC(=O)/C(=C/c1ccccc1)NC(C)=O,-5,7,0,139*,2,19
N#C/C(=C\c1ccc([N+](=O)[O-])o1)C(=O)Nc1ccc(F)cc1,15,15,33,13,53*,0
O=C(C1CCC1)N1C[C@@H]2[C@H](c3ccccc31)[C@@H](CO)N2S(=O)(=O)c1ccccc1,-4,/,/,4,/,/
CCCNC(=O)N1CC2(CN(C(=O)c3cccc(F)c3)C2)c2c([nH]c3cc(OC)ccc23)[C@@H]1CO,3,/,/,/,/,/
CCN(CC)CCOc1ccc(Br)cc1,/,5,-8,/,10,-7
COCC(=O)N(C)C[C@H]1Oc2cc(C#CC3CCCC3)ccc2S(=O)(=O)N([C@H](C)CO)C[C@H]1C,-1,/,/,/,/,/
COc1ccc(-c2nc(CC(=O)Nc3cccc(S(=O)(=O)NC4=NCCC4)c3)cs2)cc1,-9,7,14,74*,-4,10
C[C@@H]1CCCCO[C@H](CN(C)Cc2ccc(Cl)c(Cl)c2)[C@@H](C)CN([C@@H](C)CO)C(=O)c2cc(NS(=O)(=O)c3ccccc3)ccc2O1,19,/,/,103*,/,/
C[C@@H]1CCCCO[C@@H](CN(C)C(=O)NC2CCCCC2)[C@@H](C)CN([C@@H](C)CO)C(=O)c2cc(NC(=O)Nc3ccc4c(c3)OCO4)ccc2O1,-12,/,/,-8,/,/
COc1ccc(C=C2C=C(C(C)(C)C)C(=O)C(C(C)(C)C)=C2)cc1OC,43,12,-2,14,105*,93*
SMILES,EWS-Fli inh,ABHD5-PLIN5 inh,MITF TRPM1 inh,PAX8 inh HTS,Peg3 promoter,Shn3 inh set2
Cc1noc(C)c1S(=O)(=O)N(C)C[C@H]1Oc2c(NC(=O)c3cnccn3)cccc2C(=O)N([C@@H](C)CO)C[C@H]1C,0,/,/,/,/,/
O=[N+]([O-])c1ccc(Sc2nnnn2-c2ccccc2)c(Cl)c1,/,7,21,/,18,-22
C[C@@H]1CCCCO[C@@H](CN(C)S(=O)(=O)c2cccs2)[C@H](C)CN([C@H](C)CO)C(=O)c2cc(NC(=O)c3ccccc3)ccc2O1,20,/,/,0,/,/
COc1ccc(N2C(=O)CN=C2Nc2nc(C)cc(C)n2)cc1,/,-3,16,76*,-23,6
C[C@@H]1CN([C@H](C)CO)C(=O)c2cccc(NC(=O)c3ccc(-c4nccs4)cc3)c2O[C@H]1CN(C)C(=O)Nc1ccc2c(c1)OCO2,-2,/,/,/,/,/
COc1ccccc1-c1ccc2c(c1)C(C)(Cc1cc(Cl)ccc1C(F)(F)F)C(=O)N2 (stereo not given),14,-19,/,-11,78*,38
CN(C)CCCN(C(=O)c1cc(-c2cccs2)nc2ccccc12)c1nc2ccc(F)cc2s1,15,14,87*,23,112*,8
CSc1nc2nccc(/C=C\c3ccccc3)n2n1,/,11,22,63*,-8,-22
CCCNC(=O)Cc1ccc(N2C(=O)CSC2c2ccccc2)cc1 (stereo not given),-2,/,/,-27,/,/
NC(Cc1ccc(C(F)(F)F)cc1)c1csc(NC(=O)Nc2ccccc2Cl)n1 (stereo not given),3,-16,/,-6,89*,-7
CC[C@H](C)[C@@H](CN[C@H](C)CNC)NCCC(c1ccccc1)c1ccccc1,17,16,90*,75*,98*,4
Cc1nc(S(=O)(=O)N2CCN(C3c4ccccc4-c4ccccc43)CC2)cn1C,11,2,/,10,12,-8
COc1ccc(S(=O)(=O)Nc2ccc3c(c2)CC(=O)N([C@H](C)CO)C[C@H](C)[C@@H](CN(C)Cc2ccc4c(c2)OCO4)O3)cc1,15,/,/,/,/,/
CO[C@@H]1CN(C)C(=O)c2cc(NC(=O)Nc3ccccc3F)ccc2OC[C@H](C)N(CC2CC2)C[C@H]1C,7,/,/,12,/,/
